Among the test systems are NCI-H23 lung; NCI-H226 lung; NCI-H322M lung; HOP-62 NSCLC; NCI-H460 lung; HOP-92 NSCLC; NCI-H522 lung; A549/ATCC NSCLC; 786-0 renal; COLO 205 colon; DU-145 prostate; K-562 leukemia; MALME-3M melanoma; MDA-MB-231 breast; RXF 393 renal; SF-268 CNS; SF-295 CNS; SF-539 CNS; UACC-257 melanoma; M14 melanoma.
Holding throughout (experiment): NCI-60 one-dose screen, 48 h (100 = growth as untreated, 0 = no growth, -100 = all killed)
Settings in all cases: 10 µM

This is part of a sample that, as a whole, favours compounds with a hit. Of some 83,000 tested, about 20% had one in any assay.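 Method: cells in 96-well plates; compound added at one concentration; 48 h incubation; percent growth measured; values under 10 scored active.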 Values without a mark were called inactive. Activity calls are given as the source filed them.

For `COc1ccc2c(NCCCCCCCCNc3c4ccccc4nc4cc(OC)ccc34)c3ccccc3nc2c1`, the growth in the test on NCI-H23 lung is -92.2% (active); with NCI-H226 lung it was -65.3% (active); in the test with NCI-H322M lung it was -74.3% (active); in the test on HOP-62 NSCLC, -99.2% (active); in the test with NCI-H460 lung, -100% (active); with HOP-92 NSCLC, -100% (active). For the same molecule, the growth in the test with NCI-H522 lung was -74.1% (active); in the test with A549/ATCC NSCLC it was -64.7% (active); with 786-0 renal, -100% (active); in the test with COLO 205 colon, -100% (active); in the test with DU-145 prostate it was -100% (active); in the test with K-562 leukemia, -100% (active). The growth is -98.1% (active) in the test with MALME-3M melanoma; -89.5% (active) with MDA-MB-231 breast; -74.3% (active) in the test with RXF 393 renal; -99.3% (active) in the test with SF-268 CNS; -92.1% (active) in the test with SF-295 CNS; -100% (active) in the test on SF-539 CNS. Moreover, the growth with UACC-257 melanoma is -88.8% (active); in the test with M14 melanoma, -100% (active).
Consider `CCOc1ccccc1/C=N/Nc1nc2ccccc2o1`, for which the growth with NCI-H23 lung is 91.8%; in the test with NCI-H226 lung, 103%; in the test on NCI-H322M lung, 113%; in the test on HOP-62 NSCLC, 97.2%; in the test with NCI-H460 lung, 102%; with HOP-92 NSCLC, 87.9%. The growth was 110% with NCI-H522 lung; 98.6% in the test on A549/ATCC NSCLC; 116% in the test with 786-0 renal; 121% in the test with COLO 205 colon; 110% with DU-145 prostate; 95.7% in the test on K-562 leukemia. Besides, the growth was 97.5% in the test on MALME-3M melanoma; 82.8% with MDA-MB-231 breast; 112% with RXF 393 renal; 108% in the test on SF-268 CNS; 108% with SF-295 CNS; 104% in the test with SF-539 CNS. Moreover, the growth in the test on UACC-257 melanoma is 113%.
`COc1ccc(C2(O)CCCCC2)cc1`: the growth with NCI-H23 lung was 97.9%; with NCI-H226 lung, 92.1%; with NCI-H322M lung, 105%; in the test on HOP-62 NSCLC it was 102%; in the test on NCI-H460 lung it was 105%; in the test on HOP-92 NSCLC it was 73.2%. In addition, the growth was 99.7% in the test with NCI-H522 lung; 101% in the test on A549/ATCC NSCLC; 98.5% in the test on 786-0 renal; 112% in the test with COLO 205 colon; 112% in the test on DU-145 prostate; 111% with K-562 leukemia. Besides, the growth is 105% in the test with MALME-3M melanoma; 97% in the test on MDA-MB-231 breast; 103% with RXF 393 renal; 105% in the test with SF-268 CNS; 105% in the test on SF-295 CNS; 109% in the test with SF-539 CNS. In addition, the figures for the growth in the test on UACC-257 melanoma and in the test on M14 melanoma were 99.1% and 101%, respectively.
Turning to `Oc1ccccc1-c1nnco1`, the growth is 94.9% with NCI-H23 lung; 93.1% in the test on NCI-H226 lung; 89.9% in the test with NCI-H322M lung; 81.5% in the test on HOP-62 NSCLC; 104% with NCI-H460 lung; 97% in the test with HOP-92 NSCLC. In addition, the growth with NCI-H522 lung is 91%; in the test with A549/ATCC NSCLC, 98.9%; in the test on 786-0 renal it was 90.6%; in the test with COLO 205 colon it was 103%; in the test on DU-145 prostate, 99.7%; in the test with K-562 leukemia it was 75.4%. Further, the growth with MALME-3M melanoma was 96.2%; with MDA-MB-231 breast, 84.4%; in the test with RXF 393 renal, 74%; in the test on SF-268 CNS, 65.4%; in the test on SF-295 CNS it was 112%; in the test on SF-539 CNS, 89.9%. Further, the growth with UACC-257 melanoma was 97.3%.
Turning to `CCOc1ccc(I)cc1`, the growth in the test on NCI-H23 lung is 96.7%; in the test on NCI-H226 lung, 103%; in the test on NCI-H322M lung, 120%; with HOP-62 NSCLC, 107%; in the test on NCI-H460 lung it was 108%; in the test on HOP-92 NSCLC, 90.3%. For the same molecule, the growth with NCI-H522 lung was 105%; with A549/ATCC NSCLC, 104%; in the test on 786-0 renal, 109%; in the test with COLO 205 colon it was 111%; with DU-145 prostate, 105%; with K-562 leukemia it was 119%. Further, the growth in the test on MALME-3M melanoma is 108%; in the test on MDA-MB-231 breast it was 102%; in the test with RXF 393 renal, 107%; in the test on SF-268 CNS, 96.4%; with SF-295 CNS it was 113%; in the test on SF-539 CNS it was 97.8%. For the same molecule, in the test with UACC-257 melanoma, the growth is 104%.
As to `O/N=C/c1ccc(O)cc1O`, the growth is 105% in the test on NCI-H23 lung; 108% in the test on NCI-H226 lung; 117% with NCI-H322M lung; 101% in the test on HOP-62 NSCLC; 109% in the test on NCI-H460 lung; 92% in the test on HOP-92 NSCLC. Moreover, the growth in the test with NCI-H522 lung is 86%; in the test on A549/ATCC NSCLC, 91.4%; with 786-0 renal, 108%; in the test on COLO 205 colon, 111%; in the test with DU-145 prostate, 112%; in the test with K-562 leukemia, 105%. In addition, the growth with MALME-3M melanoma is 109%; in the test with MDA-MB-231 breast, 105%; in the test with RXF 393 renal, 112%; in the test on SF-268 CNS it was 105%; in the test on SF-295 CNS, 107%; with SF-539 CNS it was 104%. Also, in the test with UACC-257 melanoma, the growth was 87.7%.
Regarding `CC(C)=NNc1ccc([N+](=O)[O-])cc1[N+](=O)[O-]`, the growth with NCI-H23 lung was 95.5%; in the test with NCI-H226 lung, 98.3%; with NCI-H322M lung it was 87.9%; with HOP-62 NSCLC, 87.9%; in the test with NCI-H460 lung, 88.1%; in the test with HOP-92 NSCLC, 80.2%. Moreover, the growth is 82.1% in the test on NCI-H522 lung; 83.2% with A549/ATCC NSCLC; 93.8% in the test with 786-0 renal; 84.9% in the test on COLO 205 colon; 89.8% in the test with DU-145 prostate; 60.2% in the test with K-562 leukemia. In addition, the growth is 159% in the test with MALME-3M melanoma; 82.4% in the test with MDA-MB-231 breast; 109% in the test on RXF 393 renal; 85.1% in the test with SF-268 CNS; 69.8% in the test with SF-295 CNS; 95.6% with SF-539 CNS. The growth was 101% with UACC-257 melanoma and 74.3% in the test on M14 melanoma.
Consider `O=C(NN=C1CCCCC1)C(=O)NN=C1CCCCC1`, for which the growth is 105% in the test with NCI-H23 lung; 101% in the test with NCI-H226 lung; 124% in the test with NCI-H322M lung; 98.1% with HOP-62 NSCLC; 117% with NCI-H460 lung; 101% in the test with HOP-92 NSCLC. The growth with NCI-H522 lung is 98.7%; in the test on A549/ATCC NSCLC, 116%; with 786-0 renal, 105%; with COLO 205 colon, 106%; with DU-145 prostate, 121%; with K-562 leukemia it was 81.1%. For the same molecule, the growth in the test on MALME-3M melanoma is 127%; in the test with MDA-MB-231 breast, 113%; with RXF 393 renal it was 107%; with SF-268 CNS, 99.1%; in the test with SF-295 CNS, 113%; with SF-539 CNS it was 101%. Moreover, in the test on UACC-257 melanoma, the growth is 108%.

Source of the values: PubChem BioAssay (NCI).
